Screen size: about 54,000 sequences; about 2,800 (5.2%) were called active. Cut-off read from the data, not from the text of the source: active = GI50 up to about 1.1 µM and inactive = higher. The sample as a whole holds a higher share of actives than the screen did. Potency and affinity values are given separately.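 All cell lines were grown in 96-well plates and treated with compound for 48 hours. Abbreviation: GI50, concentration required for 50% inhibition of growth.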

The record followed here is ChEMBL document CHEMBL1201862, “PubChem BioAssay data set” (2004).

In this experiment the test system is NCI-H226. Kind of experiment: NCI tumour cell line growth inhibition, 48 h.
For TRIBUTYLCHLOROSTANNANE, CHEMBL1088186, the GI50 came to 0.21 µM.
